Experimental data taken from PubChem BioAssay (NCI).
The panel holds about 79,000 compounds, 15% with a hit somewhere; the sample as a whole holds those more often. Active and inactive are the calls of the source. Rule as the data show it: active = growth inhibition above about 70%; inactive = the rest.

Assays:
[1] = NCI Yeast Anticancer Drug Screen. Data for the wt2 strain (AID 169);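 also: 0% = growth of vehicle-treated yeast cultures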; details: S. cerevisiae wt2 strain growth inhibition, stronger effect = higher value
Outline: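 Inhibition of yeast growth was determined after compound treatment, normalised to controls receiving only vehicle.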

[2] = NCI Yeast Anticancer Drug Screen. Data for the mlh1 strain (AID 171);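 also: 0% = growth of vehicle-treated control cultures of the same strain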; details: S. cerevisiae mlh1 strain growth inhibition, stronger effect = higher value
Outline: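 Vehicle-normalised growth inhibition of a repair- or checkpoint-altered yeast strain following compound treatment.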

[3] = NCI Yeast Anticancer Drug Screen. Data for the sgs1 strain (AID 173);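 also: 0% = growth of vehicle-only control cultures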; details: S. cerevisiae sgs1 mutant, stronger effect = higher value
Outline: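 Screen format: yeast with repair or checkpoint alterations, compound exposure, growth read relative to vehicle.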

[4] = NCI Yeast Anticancer Drug Screen. Data for the mlh1 rad18 strain (AID 175); details: S. cerevisiae mlh1 rad18 strain growth inhibition, stronger effect = higher value
Outline: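 Vehicle-treated cultures served as the reference for growth inhibition in a yeast strain carrying DNA damage repair alterations exposed to each compound.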

[5] = NCI Yeast Anticancer Drug Screen. Data for the rad18 strain (AID 177); details: S. cerevisiae rad18 mutant growth inhibition, stronger effect = higher value
Outline: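 Test articles were incubated with altered yeast defective in DNA damage repair. Results are given as inhibition of growth versus vehicle.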

[6] = NCI Yeast Anticancer Drug Screen. Data for the rad52 strain (AID 147);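 also: 0% = growth of vehicle-treated control cultures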; details: S. cerevisiae rad52 mutant growth inhibition, stronger effect = higher value
Outline: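 Vehicle-treated cultures served as the reference for growth inhibition of compound-exposed yeast bearing a DNA repair mutation.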

[7] = NCI Yeast Anticancer Drug Screen. Data for the wt1 strain (AID 149);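 also: 0% = growth of vehicle-treated wt1 cultures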; details: S. cerevisiae wt1 strain (SPY 50644) growth inhibition, stronger effect = higher value
Outline: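 Yeast wt1 strain exposed to compounds; growth inhibition measured relative to vehicle-treated controls.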

[8] = NCI Yeast Anticancer Drug Screen. Data for the rad50EPP+ strain (AID 151);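 also: 0% = growth of vehicle-treated control cultures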; details: S. cerevisiae rad50 mutant strain, stronger effect = higher value
Outline: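 In this screen, rad50EPP+ yeast were exposed to compounds. Growth inhibition was scored against vehicle-treated controls.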

[9] = NCI Yeast Anticancer Drug Screen. Data for the mgt1 strain (AID 153); details: S. cerevisiae mgt1 mutant growth inhibition, stronger effect = higher value
Outline: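 mgt1 strain exposed; growth vs vehicle control recorded as inhibition.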

[10] = NCI Yeast Anticancer Drug Screen. Data for the rad50 strain (AID 155);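 also: 0% = growth of vehicle-only cultures of the same strain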; details: S. cerevisiae rad50 strain growth inhibition, stronger effect = higher value
Outline: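 Yeast carrying a defined DNA repair defect were exposed to test compounds, and growth was compared with vehicle-treated controls to give percent inhibition.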

[11] = NCI Yeast Anticancer Drug Screen. Data for the mec2-1 strain (AID 157); details: S. cerevisiae mec2-1 strain, stronger effect = higher value
Outline: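 Vehicle-treated cultures served as reference for growth inhibition of compound-exposed mec2-1 yeast.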

[12] = NCI Yeast Anticancer Drug Screen. Data for the rad14 strain (AID 159);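 also: 0% = growth of vehicle-treated control cultures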; details: S. cerevisiae rad14 strain growth inhibition, stronger effect = higher value
Outline: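 Yeast cells carrying a defined DNA-repair defect were exposed to compounds, and growth inhibition was calculated relative to vehicle-treated control cultures.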

[13] = NCI Yeast Anticancer Drug Screen. Data for the sgs1 mgt1 strain (AID 161);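 also: 0% = growth of cultures given vehicle only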; details: S. cerevisiae sgs1 mgt1 strain, stronger effect = higher value
Outline: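 Test agents were incubated with a DNA-repair-mutant yeast strain. Growth was then read and compared against vehicle-treated controls.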

[14] = NCI Yeast Anticancer Drug Screen. Data for the CLN2oe strain (AID 163);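 also: 0% = growth of vehicle-only control cultures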; details: S. cerevisiae CLN2oe strain, stronger effect = higher value
Outline: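 Inhibition relative to vehicle-treated yeast is reported. Cells: strain with genetic alteration in cell-cycle control, grown with compound.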

[15] = NCI Yeast Anticancer Drug Screen. Data for the cln2 rad14 strain (AID 165);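 also: 0% = growth equal to vehicle treated cultures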; details: S. cerevisiae cln2 rad14 strain, stronger effect = higher value
Outline: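 Each compound was tested on cln2 rad14 yeast. Inhibition of growth was calculated against vehicle-exposed controls.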

[16] = NCI Yeast Anticancer Drug Screen. Data for the bub3 strain (AID 167); details: S. cerevisiae bub3 mutant strain, stronger effect = higher value
Outline: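 Compounds were applied to a genetically altered yeast strain carrying a cell-cycle control defect. Growth inhibition was scored against vehicle-treated controls.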

[17] = at 5.0 µM (retest, dose inferred, filed as 0.5)
[18] = at 50.0 µM (retest, dose inferred, filed as 5.0)

Measured: growth inhibition

COC(=O)C1=C(C(=O)OC)C(C(=O)OC)C(C(=O)OC)C(C(=O)OC)(C(=O)OC)C(C(=O)OC)=C1C(=O)OC (stereo unspecified)
active: [4]; [18] 87%
inactive: [1]; at 1.2 µM -22% | [1]; at 3.7 µM -18% | [1]; at 11.0 µM -17% | [1]; at 33.0 µM 1% | [1]; at 100.0 µM 58% | [2]; at 1.2 µM -16% | [2]; at 3.7 µM -23% | [2]; at 11.0 µM -18% | [2]; at 33.0 µM -1% | [2]; at 100.0 µM 39% | [3]; at 1.2 µM -18% | [3]; at 3.7 µM -11% | [3]; at 11.0 µM -7% | [3]; at 33.0 µM 18% | [3]; at 100.0 µM 60% | [4]; [17] 26% | [4]; at 50.0 µM 67.4% | [5]; at 1.2 µM -20% | [5]; at 3.7 µM -21% | [5]; at 11.0 µM -5% | [5]; at 33.0 µM 17% | [5]; at 100.0 µM 51%

NC1CCCCC1N.Nc1c(N=Nc2ccc(-c3ccc(N=Nc4cc(S(=O)(=O)[O-])c5ccccc5c4N)cc3)cc2)cc(S(=O)(=O)[O-])c2ccccc12.[OH3+].[OH3+].[Pt+4]
inactive: [6]; at 1.2 µM 0% | [6]; at 3.7 µM 4% | [6]; at 11.0 µM 47% | [6]; at 100.0 µM 65% | [7]; at 1.2 µM 1% | [7]; at 3.7 µM -43% | [7]; at 11.0 µM 26% | [7]; at 33.0 µM 35% | [8]; at 1.2 µM -7% | [8]; at 3.7 µM 13% | [8]; at 100.0 µM 60% | [9]; at 1.2 µM 1% | [9]; at 3.7 µM 12% | [10]; at 1.2 µM 2% | [10]; at 3.7 µM 1% | [10]; [17] 1% | [10]; at 11.0 µM 28% | [11]; at 1.2 µM 0% | [11]; at 3.7 µM 9% | [11]; at 11.0 µM 66% | [12]; at 1.2 µM 2% | [12]; at 3.7 µM 13% | [13]; [17] 38% | [14]; at 1.2 µM 1% | [14]; at 3.7 µM -1% | [14]; at 11.0 µM 22% | [14]; at 100.0 µM 63% | [15]; [17] 66% | [15]; at 50.0 µM 69.8% | [16]; at 1.2 µM -1% | [16]; at 3.7 µM -1% | [16]; at 11.0 µM 54% | [16]; at 100.0 µM 68% | [1]; at 1.2 µM -1% | [1]; at 3.7 µM 10% | [2]; at 1.2 µM -1% | [2]; at 3.7 µM 7% | [2]; at 100.0 µM 65% | [3]; at 1.2 µM 4% | [3]; at 3.7 µM 22% | [5]; at 1.2 µM 1% | [5]; at 3.7 µM -2% | [5]; at 11.0 µM 25%
active: [6]; at 33.0 µM 80% | [7]; at 100.0 µM 92% | [8]; at 11.0 µM 91% | [8]; at 33.0 µM 88% | [9]; at 11.0 µM 90% | [9]; at 33.0 µM 94% | [9]; at 100.0 µM 84% | [10]; at 33.0 µM 89% | [10]; [18] 83% | [10]; at 50.0 µM 86.7% | [10]; at 100.0 µM 70% | [11]; [17] 88% | [11]; at 33.0 µM 92% | [11]; [18] 84% | [11]; at 50.0 µM 80.9% | [11]; at 100.0 µM 77% | [12]; at 11.0 µM 85% | [12]; at 33.0 µM 94% | [12]; at 100.0 µM 81% | [13]; [18] 89% | [13]; at 50.0 µM 84.9% | [14]; at 33.0 µM 89% | [15]; [18] 78% | [16]; [17] 91% | [16]; at 33.0 µM 90% | [16]; [18] 83% | [16]; at 50.0 µM 82.5% | [1]; at 11.0 µM 86% | [1]; at 33.0 µM 90% | [1]; at 100.0 µM 70% | [2]; at 11.0 µM 81% | [2]; at 33.0 µM 90% | [3]; at 11.0 µM 95% | [3]; at 33.0 µM 93% | [3]; at 100.0 µM 80% | [4]; [17] 77% | [4]; [18] 78% | [4]; at 50.0 µM 85.2% | [5]; at 33.0 µM 88% | [5]; at 100.0 µM 71%
